AHR act: activates the human aryl hydrocarbon receptor; P35869; AHR-responsive luciferase reporter cells, luminescence; activation, % at 5 µM; actives 2.5% (n = 320,000); in the data active = activation above about 47%;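 also: 0% = vehicle wells and 100% = reference agonist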
Target sequence (P35869 whole entry, looked up): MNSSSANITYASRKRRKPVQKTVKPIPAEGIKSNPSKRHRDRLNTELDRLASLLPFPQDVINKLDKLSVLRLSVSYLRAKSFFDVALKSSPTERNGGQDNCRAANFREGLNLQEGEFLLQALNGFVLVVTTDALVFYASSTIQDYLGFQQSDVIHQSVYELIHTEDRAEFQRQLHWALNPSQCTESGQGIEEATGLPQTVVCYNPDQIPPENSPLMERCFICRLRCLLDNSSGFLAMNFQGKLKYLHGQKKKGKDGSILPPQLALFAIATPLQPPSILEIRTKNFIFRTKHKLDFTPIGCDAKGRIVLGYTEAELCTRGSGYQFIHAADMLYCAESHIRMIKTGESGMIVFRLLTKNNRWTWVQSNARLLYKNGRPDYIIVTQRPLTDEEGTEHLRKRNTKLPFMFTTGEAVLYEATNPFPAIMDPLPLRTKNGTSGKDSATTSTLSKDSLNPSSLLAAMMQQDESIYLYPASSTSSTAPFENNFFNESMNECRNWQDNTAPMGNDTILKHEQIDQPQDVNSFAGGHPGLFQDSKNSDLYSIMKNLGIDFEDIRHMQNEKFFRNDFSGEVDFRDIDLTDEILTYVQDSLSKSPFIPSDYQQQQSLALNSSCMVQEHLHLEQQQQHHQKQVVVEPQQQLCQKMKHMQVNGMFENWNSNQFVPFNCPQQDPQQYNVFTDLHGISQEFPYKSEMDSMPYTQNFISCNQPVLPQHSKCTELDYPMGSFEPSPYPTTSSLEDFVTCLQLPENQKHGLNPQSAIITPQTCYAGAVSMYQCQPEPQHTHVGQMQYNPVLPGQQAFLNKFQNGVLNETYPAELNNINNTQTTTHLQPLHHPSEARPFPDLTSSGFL
esBAF inh: SWI/SNF esBAF complex inhibition. mouse ES cells, Bmi1-luciferase knock-in reporter, 24 h; 100% = twice the neutral-well signal. reporter increase, % at 12.5 µM. actives 2% (n = 350,000). AID 602393; in the data active = activation above about 40%; inconclusive = no clear call, values can overlap the other calls;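 also: 0% = median of the plate's neutral control wells and 100% = double that signal; a rise in the Bmi1 reporter signal indicates esBAF inhibition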
FXN GAA850 act: activators of GAA850 frataxin (FXN) promoter; actives 0.56% (n = 360,000); AID 540364; activation, % at 6 µM; HEK293 lucGAA850 FXN promoter luciferase reporter, 24 h; percent of 10 µM SAHA response;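 active = activation above the average of all compounds screened plus 3 SD, cutoff fixed separately per campaign, cut at about 7.5% in these data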;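 also: 0% = DMSO wells and 100% = 10 µM SAHA wells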
MITF act: MITF TRPM1 promoter activation in melanoma cells. SK-MEL-5 TRPM1-promoter luciferase, 24 h; % of positive control, neutral wells = 0. activation, % at 12.5 µM. actives 0.75% (n = 300,000). AID 588334;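 active = mean activation of at least 80% with every replicate also reaching 80%; inconclusive = mean reaches 80% but some replicate falls short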;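 also: 0% = neutral control wells and 100% = parthenolide positive control wells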
Wnt act: activates Wnt/beta-catenin signaling in a reporter cell assay | actives 1.2% (n = 300,000) | activator, plate reader | activation, % at 9.35 µM | AID 743398; in the data active = activation above about 30%, passing the limit was not always enough; inconclusive = no clear call, values can overlap the other calls;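 also: 0% = neutral control wells and 100% = positive control wells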
AHR act confirm: confirmation of human aryl hydrocarbon receptor activators | shares compounds with AHR act | human cells, AHR-responsive luciferase reporter, luminescence | activation, % at 9 µM | actives 87% (n = 2,300) | AID 2845; in the data active = activation above about 49%;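 also: HepG2 hepatoma cells carrying a DRE-driven firefly luciferase reporter; 0% = vehicle wells and 100% = reference agonist wells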
PXR act counter: activates human PXR in AHR activator counter-screen; cell-based PXR reporter, luciferase luminescence; activation, % at 11.6 µM; shares compounds with AHR act; AID 434939; actives 88% (n = 2,300); in the data active = activation above about 11%;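 also: human hepatoma DPX-2 cells expressing full-length human PXR; 0% = DMSO and 100% = reference agonist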
Active calls of the source: *; ? = inconclusive; / = not tested or not shown. Most compounds without a hit are left out; they make up all but 4.2% or so of the library.

SMILES | AHR act | esBAF inh | FXN GAA850 act | MITF act | Wnt act | AHR act confirm | PXR act counter
O=c1nccc(Nc2ccccc2)[nH]1 | 0 | 4 | 0 | 2 | 2 | / | /
CCc1ccccc1NC(=O)Nc1ccc2c(c1)OCO2 | 87* | 21 | 5 | 24 | -4 | 92* | 86*
CC(C)c1ccc(CNc2ccc(N3CCOCC3)cc2)cc1 | 5 | 6 | -2 | -7 | -4 | / | /
NC(=O)C1CCCN(C(=O)CCc2nnc(C3(c4ccc(Cl)cc4)CCC3)o2)C1 (stereo unspecified) | -2 | / | 3 | 17 | -2 | / | /
O=C(NC1CCCC1)c1cc2c(ccc3ccccc32)o1 | 112* | / | 4 | 53 | / | 66* | /
COc1ccc(-c2[nH]c(-c3cc(OC)c4c(c3)OCO4)nc2-c2ccccc2)cc1 | 107* | / | 1 | -2 | -2 | 54* | 57*
O=c1cc(-c2ccccc2)[nH]c2cc(Cl)ccc12 | 96* | -6 | 1 | -9 | -13 | 64* | 23*
CCC(=O)Nc1cccc(NC(=S)NC(=O)c2ccccc2)c1 | 41 | / | 3 | 48 | / | / | /
CC(=O)N1CCC(=NNc2nc3ccccc3s2)CC1 | 40 | / | 4 | 28 | 27 | / | /
O=C(C1CCOCC1)N1C[C@H]2[C@@H](c3ccccc31)[C@H](CO)N2C(=O)Nc1cccc(F)c1 | / | 2 | / | / | / | / | /
C[C@@H]1CN([C@H](C)CO)C(=O)c2cccc(NS(C)(=O)=O)c2O[C@@H]1CN(C)Cc1ccccc1 | / | -3 | / | / | / | / | /
O=C(N/N=C1\CCCc2ccccc21)c1ccccc1Cl | 4 | / | 3 | 65 | 5 | / | /
COc1ccc(NC(=O)N(C)C[C@@H]2Oc3c(NC(=O)Nc4c(C)noc4C)cccc3C(=O)N([C@H](C)CO)C[C@H]2C)cc1 | / | -4 | / | / | / | / | /
N=C(N)N=Nc1c(O)[nH]c2ccc(Br)cc12 | 93* | / | 3 | 0 | 1 | 88* | 28*
C/C(=N\NC(=O)CSc1nc(C)cc(C)n1)c1cccs1 | 110* | / | 3 | 3 | -1 | 98* | 50*
COc1ccc(NC(=O)c2c(Cl)nc3ccccn23)cc1 | 86* | 4 | 1 | 6 | / | 47 | 10
CON/C=C(\C=Nc1ccc(C(F)(F)F)cc1)c1ncc(C(F)(F)F)cc1Cl | 108* | -5 | 1 | -16 | -5 | 103* | 31*
Cc1nc(C)c(-c2csc(Nc3ccccn3)n2)s1 | 83* | -61 | 6 | / | 22 | 23 | 35*
Oc1ccccc1N=Cc1sc2ccccc2c1Cl | 16 | / | 5 | -7 | / | / | /
COc1cccc(-n2c(N)c(-c3nc4ccccc4[nH]3)sc2=S)c1 | 89* | / | 2 | 7 | 13 | 130* | 97*
COc1cccc(NC(=O)/C=C/c2ccc([N+](=O)[O-])cc2)c1 | 88* | 41 | 5 | 22 | 0 | 91* | 25*
CS(=O)(=O)N(CC(=O)N1CCc2ccccc2C1)c1cccc(F)c1 | 0 | 0 | 2 | 2 | -1 | / | /
CCOc1ccc(N=C2SC(C(=O)Nc3ccccc3C#N)C(N)=C2C(=O)Nc2ccc(Cl)cc2)cc1 (stereo unspecified) | 86* | / | -2 | -6 | -1 | 71* | 5
CC(C)C(=O)Nc1cccc(-c2nc3ncccc3o2)c1 | -3 | 11 | 1 | / | -1 | / | /
CC(=O)c1c(C)[nH]c(C(=O)NCCC2=CCCCC2)c1C | 146* | -17 | 1 | 44 | 1 | 110* | 70*
Cc1ccnc(Nc2nc(-c3ccc(F)cc3)cs2)c1 | 165* | 36 | 4 | / | 0 | 132* | 15*
Oc1c(C(c2ccc(F)cc2)N2CCc3ccccc3C2)sc2ncnn12 (stereo unspecified) | 96* | -6 | -1 | -6 | 2 | 78* | 34*
COc1ccc(NC(=O)N(C)C[C@H]2Oc3ccc(NS(C)(=O)=O)cc3CC(=O)N([C@H](C)CO)C[C@H]2C)cc1 | / | 6 | / | / | / | / | /
O=C(Nc1ccc2c(c1)OCCO2)c1cccs1 | 1 | 8 | 5 | 43 | 15 | / | /

High-throughput results deposited in PubChem by several laboratories.
